# Screens deposited in PubChem BioAssay by National Center for Advancing Translational Sciences (NCATS).
# L3MBTL1 block: qHTS Assay for the Inhibitors of L3MBTL1 | Lethal(3)malignant brain tumor-like protein 1 (Homo sapiens), Q9Y468 | AlphaScreen L3MBTL1–H3K9me1 peptide binding | Potency, µM (titrated, usually from 57.1 µM), without a hit: at the top dose activity, negative = inhibition, hits mostly inhibitors | 0.66% of 230,000 active; note: potency is the fitted concentration of half-maximal effect; % is set by controls: 0 for no effect and ±100 for the full control effect; nearly all actives have a fitted effect of over 60% in size
#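 Displacement of a biotinylated histone H3(1-15) peptide monomethylated at Lys9 (75 nM) from L3MBTL1 (50 nM) was measured by AlphaScreen after a 30 min room-temperature compound incubation; cefsulodin titration served as intraplate control.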
# G9a inh: qHTS Assay for Inhibitors of Histone Lysine Methyltransferase G9a. 8.8% of 350,000 active. Histone-lysine N-methyltransferase EHMT2 (Homo sapiens), Q96KQ7. G9a H3K9 monomethylation, AlphaScreen, 2 h. Potency, µM (titrated, usually from 102 µM), without a hit: at the top dose activity, negative = inhibition, usual class: inhibitors; note: potency is the fitted concentration of half-maximal effect; % is set by controls: 0 for no effect and ±100 for the full control effect; nearly all actives have a fitted effect of over 75% in size
#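 Step 1: enzyme (final 20 nM) with compound, 15 min RT. Step 2: substrate peptide 500 nM and SAM 20 uM, 2 h RT. Step 3: anti-H3K9me1 antibody and AlphaScreen beads, 10 min, then plate read.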
# HP1b binding inh: HTS for Inhibitors of HP1-beta Chromodomain Interactions with Methylated Histone Tails; Chromobox protein homolog 1 (Homo sapiens), P83916; AlphaScreen HP1-beta / biotin-H3K9me3 peptide binding; Potency, µM (series often up to 114 µM), without a hit: top-dose activity change, negative = inhibition, hits mostly inhibitors; 0.56% of 390,000 active; AID 540317, 2011; note: potency is the fitted concentration of half-maximal effect; nearly all actives have a fitted effect of over 70% in size
#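 AlphaScreen: HP1-beta (50 nM) preformed 30 min with biotin-H3(1-18)K9me3 peptide (50 nM) in PBS pH 7.4, 0.01% Tween-20. Compound added for 30 min at RT, then streptavidin donor/nickel chelate acceptor beads (10 ug/mL) for 30 min.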
# BAZ2B block: qHTS Assay for Inhibitors of BAZ2B | Bromodomain adjacent to zinc finger domain protein 2B (Homo sapiens), Q9UIF8 | AlphaScreen BAZ2B-H3K14Ac peptide displacement | Potency, µM (doses to about 114 µM), inactives show at the highest dose activity change, negative = inhibition, usual class: inhibitors | 4.4% of 360,000 active | AID 504333, 2011; note: potency is the fitted concentration of half-maximal effect; % is set by controls: 0 for no effect and ±100 for the full control effect; nearly all actives have a fitted effect of over 60% in size
#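 Protein-peptide AlphaScreen: BAZ2B 50 nM, b-H3K14Ac 50 nM, 1x PBS pH 7.4 + 0.01% Tween-20. Preincubation 30 min RT; cpd 30 min RT (top 110 uM); beads 20 min RT, light-protected.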
# JMJD2A Tudor: qHTS Assay for Inhibitors of JMJD2A-Tudor Domain; Lysine-specific demethylase 4A (Homo sapiens), O75164; AlphaScreen JMJD2A-Tudor / H3K4me3 peptide binding; Potency, µM (doses to about 114 µM), for the others: at the highest dose activity change, negative = inhibition, hits mostly inhibitors; 4.4% of 390,000 active; AID 504339, 2011; note: potency is the fitted concentration of half-maximal effect; % is set by controls: 0 for no effect and ±100 for the full control effect; nearly all actives have a fitted effect of over 50% in size
# PI5P4K alpha inh: qHTS for Inhibitors of phosphatidylinositol 5-phosphate 4-kinase (PI5P4K); max response, %; AID 652105, 2013; 1.2% of 330,000 active; PI5P4Kalpha enzyme, ADP-Glo luminescence, 60 min; stronger effect = lower value; active = max response of -50% or lower; inconclusive = between -30% and -50%; inactive = -30% or higher; note: value at the top dose of about 77 µM; % is set by controls: 0 for no effect and ±100 for the full control effect
# Target sequence (P48426 whole entry, looked up): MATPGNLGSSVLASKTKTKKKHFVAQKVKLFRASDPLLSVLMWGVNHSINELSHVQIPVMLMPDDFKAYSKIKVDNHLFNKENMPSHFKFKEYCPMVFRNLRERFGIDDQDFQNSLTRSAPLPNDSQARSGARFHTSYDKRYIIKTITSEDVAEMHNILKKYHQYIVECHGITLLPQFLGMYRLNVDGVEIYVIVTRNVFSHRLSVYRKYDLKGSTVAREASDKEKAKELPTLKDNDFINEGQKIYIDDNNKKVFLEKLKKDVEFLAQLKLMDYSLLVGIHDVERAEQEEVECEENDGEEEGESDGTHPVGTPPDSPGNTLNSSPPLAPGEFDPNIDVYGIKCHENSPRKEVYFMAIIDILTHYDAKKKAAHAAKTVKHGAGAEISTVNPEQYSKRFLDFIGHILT
#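 Quantitative HTS of the MLSMR library against PI5P4Kalpha with substrate. ATP added last at 5 microM final; room temperature, 60 minutes. Remaining ATP depleted, ADP converted and read as luminescence.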
# The depositor's hits bear a star; ? = inconclusive; . = not tested or not shown; [ ] = remark or other dose. Only some compounds are listed: those with a hit (about 11% of all), similar ones and a draw of the others. Unless noted, calls come from the whole dose curve; as a rule, active = well fitted inhibition curve with a large enough effect; inconclusive = small, poorly fitted or top-dose-only effect; inactive = no such curve, though single readings can be large or run the other way.
SMILES,L3MBTL1 block,G9a inh,HP1b binding inh,BAZ2B block,JMJD2A Tudor,PI5P4K alpha inh
CCn1c(SCc2nc3ccccc3s2)nc2cc(S(=O)(=O)N3CCOCC3)ccc21,.,.,16%,.,-20%,2
O=C(CN1C(=O)NC2(CCCCC2)C1=O)Nc1nc2c(F)cc(F)cc2s1,-6%,50µM*,22%,4%,-20%,-50*
COc1ccc(C2=NN(C(=O)c3ccncc3)C(c3ccccc3O)C2)cc1 (configuration not stated),.,?,-5%,-28%,-24%,8
CCOC(=O)Cn1c2[n+](c3ccccc31)CC(O)CS2 (configuration not stated),.,?,7%,?,45µM*,.
Cc1ccc(C2NC(=S)NC3=C2C(=O)CCC3)cc1 (configuration not stated),10%,5%,27%,-6%,18%,3
Cc1cc(Nc2ccc(C)c(F)c2)n2ncnc2n1,2%,-12%[59 µM],60%,11%,-4%[57.1 µM],-2
CN(C)c1ccc(N=Nc2ccccc2C(=O)OCC(=O)N(C)c2ccccc2)cc1,?,8.9µM*,?,10µM*,13µM*,-3
CC(C)n1cnc2c(NCc3ccccc3)cc(N[C@H](C)CO)cc21,?,.,?,.,56µM*,-17
Cc1c(P(=S)(c2ccccc2)c2ccccc2)c2ccccc2n1CCCc1ccccc1,.,.,.,.,-2%,.
COCc1cc(C)nc(OCC(=O)N/N=C/c2ccc(-c3cc([N+](=O)[O-])ccc3C)o2)c1C#N,3%,-4%[59 µM],6%,5%,-7%,-2
CCCCc1nn2c(=O)cc(COC(=O)c3cccc(NC(=O)c4cccc(Cl)c4)c3)nc2s1,.,5%[12.7 µM],19%,-3%,4%,.
CCN(CC)CCCN1C(=O)C(O)=C(C(=O)c2cc3cccc(OC)c3o2)C1c1ccncc1 (configuration not stated),0%,50µM*,.,-9%,-10%,.
COc1ccc2nc(NC(=O)Cc3ccc(OC)c(S(=O)(=O)N4CCOCC4)c3)sc2c1,.,79µM*,-23%,-8%,-11%[11.4 µM],-9
COC(=O)Nc1ccc(S(=O)(=O)N2CCCCC2C(=O)NCc2ccco2)cc1 (configuration not stated),.,24%[12.7 µM],7%,1%,-13%,1
CS(=O)(=O)N(CC(=O)N1CCN(c2ccccc2)CC1)Cc1ccc(Cl)cc1,.,?,4%,-5%,-31%,.
O=C(NNc1nc(=O)c2cccnc2s1)c1ccccc1O,.,50µM*,-5%,.,50µM*,-68*
CCOc1cc(N2CCOCC2)c(OCC)cc1NC(=O)c1c(-c2ccccc2Cl)noc1C,?,35µM*,?,40µM*,45µM*,5
CCn1cc(C(=O)NCCN(C)C)c(=O)c2cc(F)c(N3CCN(C)CC3)cc21,.,50µM*,5%,-1%,-9%,5
O=S(=O)(Cc1ccccc1)Nc1ccccc1Br,2%,-2%,25%,2%,-2%,4
CCc1cccc(CC)c1NC(=O)COC(=O)c1cccc(S(=O)(=O)N2CCc3ccccc3C2)c1,10%,18%[59 µM],40%,5%,8%,-2
COCCn1c(C)cc(O)c(C(c2ccccc2)N2CCN(c3ccc(F)cc3)CC2)c1=O (configuration not stated),.,?,38%,45%,-21%,.
CCOc1ccccc1OCC(=O)Nc1ccc(N2CCOCC2)cc1N1CCOCC1,-9%,56µM*,-8%,-35%,?,4
O=C(NCc1ccco1)c1sc(=S)n2c1[nH]c(=O)c1ccccc12,-20%,22µM*,?,?,50µM*,.
CCC(CO)Oc1cc(NCc2ccccc2Cl)c2ncn(C(C)C)c2c1 (configuration not stated),-4%,-12%[2.33 µM],-22%,?,50µM*,-3
